Results taken from PubChem BioAssay (NCI).
About 83,000 compounds went through this panel and 20% of them were active in at least one assay; those are over-represented in the sample as a whole.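 Activity criterion: percent growth below 10, measured after cells in 96-well plates were exposed to a single compound concentration for 48 hours.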 A number with no mark means an inactive call. Active and inactive are the calls of the source.

Key:
Assay in all cases: NCI-60 one-dose screen, 48 h (100 = growth as untreated, 0 = no growth, -100 = all killed)
Conditions in all cases: 10 µM
HCT-15 colon = system: HCT-15 colon
HT29 colon = system: HT29 colon
SNB-75 CNS = system: SNB-75 CNS
SNB-19 CNS = system: SNB-19 CNS
U251 CNS = system: U251 CNS
PC-3 prostate = system: PC-3 prostate
SK-MEL-5 melanoma = system: SK-MEL-5 melanoma
UACC-62 melanoma = system: UACC-62 melanoma
LOX IMVI melanoma = system: LOX IMVI melanoma
SK-MEL-28 melanoma = system: SK-MEL-28 melanoma

| SMILES | growth (HCT-15 colon) | growth (HT29 colon) | growth (SNB-75 CNS) | growth (SNB-19 CNS) | growth (U251 CNS) | growth (PC-3 prostate) | growth (SK-MEL-5 melanoma) | growth (UACC-62 melanoma) | growth (LOX IMVI melanoma) | growth (SK-MEL-28 melanoma) |
| --- | --- | --- | --- | --- | --- | --- | --- | --- | --- | --- |
| COc1nccnc1NS(=O)(=O)c1ccc(NC2=C(Cl)C(=O)c3nc(C)ccc3C2=O)cc1 | 93.7% | 120% | 111% | 97.9% | 96.9% | 80.2% | 100% | 101% | 71.7% | 121% |
| CN1CCN(c2ccc(Nc3nc(NCCCNC(=O)c4ccc(Cl)cc4)c4sccc4n3)cc2)CC1 | 26.8% | 35.4% | 99.5% | 104% | 44.6% | 61.6% | 72.4% | 86% | 59.7% | 89.1% |
| O=C(Cn1nc(-c2ccccc2)ccc1=O)NN1C(=O)c2ccccc2C1=O | 99.2% | 120% | 107% | 89.8% | 102% | 97.8% | 100% | 106% | 92.7% | 108% |
| O=S(=O)(Nc1ncccn1)c1ccc(-n2c(-c3ccccc3)nc(-c3ccccc3)c2-c2ccccc2)cc1 | 80.7% | 105% | 77.2% | 82.3% | 81.5% | 67.8% | 76.1% | 83.7% | 85.7% | 105% |
| Cc1cc(C(F)(F)F)ccc1C(=O)Nc1sc2c(c1C#N)CCC(=O)C2 | -69.5% (active) | -27.8% (active) | -5.51% (active) | -2.98% (active) | 12% | 4.6% (active) | -98.9% (active) | -81.3% (active) | 2.84% (active) | -83.9% (active) |
| COc1ccccc1NCc1ccc(CO)n1-c1ccc(C)cc1 | 96.7% | 102% | 80.2% | 94.9% | 96.1% | 80.2% | 100% | 83.8% | 86.5% | 106% |
| COc1ccc(/C=C/C(=O)c2ccc(NC(=O)CN3C(=O)NC(C)(c4ccccc4)C3=O)cc2)cc1 (stereo unspecified) | 75.7% | 67.6% | 96.8% | 91.8% | 67.7% | 61.4% | 60.1% | 50% | 56.5% | 93.8% |
| O=C(CSc1nnc(-c2c[nH]c3ccccc23)n1-c1ccccc1)c1ccc(Br)cc1 | 44% | 57.4% | 38.8% | 70.2% | 61.6% | 46.2% | 17.2% | 35.2% | 41.8% | 34.9% |
| O=C(Nc1ccc(Cl)c(C(F)(F)F)c1)c1cncc(C#Cc2cnc3ccc(N4CCOCC4)nn23)c1 | 15.8% | 8.82% (active) | -1.28% (active) | -10.8% (active) | 20.2% | 23.4% | 4.01% (active) | -10.3% (active) | -48.9% (active) | 0.817% (active) |
| CN1CCN(Cc2ccc(NC(=O)c3cncc(C#Cc4cnc5ccc(N[C@H]6CCOC6)nn45)c3)cc2C(F)(F)F)CC1 | -84.3% (active) | -33.2% (active) | -98% (active) | -98.8% (active) | -79.7% (active) | -20.7% (active) | -100% (active) | -93.3% (active) | -99.1% (active) | -92.8% (active) |
| CN1CCN(c2ccc(C(=O)/C=C/c3ccc(OC(F)F)cc3)cc2)CC1 | -49.1% (active) | 13.4% | 73.8% | 47.4% | -15.6% (active) | 25.5% | 52.9% | 44.6% | -100% (active) | 67.5% |
| N#Cc1ccc(-c2nn(-c3ccc(C(=O)O)cc3)cc2CNc2ccc(Cl)cc2)cc1 | 47.3% | 100% | 107% | 75.9% | 76.8% | 65.2% | 76% | 61.2% | 60.8% | 77.6% |
| COc1ccc2[nH]cc(/C=N/Nc3ccc(Br)cn3)c2c1 | 6.98% (active) | 23.3% | 43.7% | 51.2% | 20.1% | 23% | 21.9% | 51.3% | 7.7% (active) | 61.5% |
| CCCCSc1nc(Nc2ccc(/C(C)=N/NC(N)=S)cc2)c(C#N)c(-c2ccccc2)n1 | 38.4% | 61.2% | 96.8% | 50% | 18.8% | 28.9% | 54.9% | 64.5% | 5.73% (active) | 66.3% |
| CN1C(=O)N(C)C2SC(N/N=C/c3ccccc3)=NC21 (stereo unspecified) | 30.1% | 38.5% | 60.7% | 74.6% | 60.4% | 84.7% | 68.4% | 42.5% | 63.4% | 75.5% |
| O=C(Nc1ccc(I)cc1F)c1cc(-c2ccc(F)cc2F)ccc1O | 5.34% (active) | 17% | -23.7% (active) | 11.3% | 4.61% (active) | 2.22% (active) | -75.3% (active) | -14.4% (active) | 6.5% (active) | 4.38% (active) |
| CCOC(=O)C1=C(N)N(c2ccc(C)cc2)C2=C(C(=O)CC(C)(C)C2)C1c1ccccc1OC (stereo unspecified) | 98.4% | 116% | 105% | 93.1% | 104% | 93.5% | 100% | 89.8% | 104% | 104% |
| CC(=O)c1ccc(NC(=O)NCn2c(=O)[nH]c3ccccc3c2=O)cc1 | 101% | 105% | 99.9% | 90.4% | 86.7% | 86.9% | 96.8% | 81.1% | 92.8% | 103% |
| C[C@H]1[C@H](C)CC[C@]2(COC(=O)CCC(=O)NCC#CCN3CCNCC3)CC[C@]3(C)C(=CC[C@@H]4[C@@]5(C)CCCNC(C)(C)[C@@H]5CC[C@]43C)[C@H]12 | 16.1% | -21% (active) | 82.2% | 60% | 14.7% | 17.8% | 9.74% (active) | 46.7% | 1.63% (active) | -26.5% (active) |
| COc1ccc(-c2cc(-c3cc(C(=O)c4ccccc4)n4ccc(C)cc34)nc(N)c2C#N)cc1 | 78% | 75% | 91.5% | 45.1% | 45.4% | 63.5% | 67.7% | 64.6% | 51.3% | 87.6% |
| CN1CCCN(Cc2ccc(C(=O)Nc3cccc(Nc4ccc5c(O)cccc5n4)c3)cc2C(F)(F)F)CC1 | -55.6% (active) | -55.2% (active) | 13.9% | -81.2% (active) | -65.7% (active) | 2.18% (active) | -100% (active) | -94.8% (active) | -95.5% (active) | -100% (active) |
| O=C(N/N=C/c1ccc(-c2cccc([N+](=O)[O-])c2)o1)c1[nH]c2ccc(Br)cc2c1-c1ccccc1 | 0.278% (active) | -44.9% (active) | 83.1% | 32.9% | 9.05% (active) | 18.8% | -20.7% (active) | 33% | 7.19% (active) | 57.7% |
| N[C@@H](CSSC[C@H](N)C(=O)Nc1ccc(OCC2CCCC2)cc1)C(=O)Nc1ccc(OCC2CCCC2)cc1 | -76.9% (active) | -93.3% (active) | -96.3% (active) | -95.6% (active) | -86.6% (active) | -87.3% (active) | -100% (active) | -99.7% (active) | -96.1% (active) | -99% (active) |
| O=c1c2ccccc2nc(COc2ccccc2)n1/N=C/c1ccc(N2CCCC2)cc1 | 82.8% | 79.9% | 108% | 89.5% | 105% | 80.3% | 62.4% | 61.6% | – | 100% |
| Cc1cc(=O)oc2cc(OCCCCOc3ccc(/C=C/C(=O)Nc4ccc(F)c(Cl)c4)cc3)ccc12 | 97% | 111% | 116% | 93.4% | 95.1% | 99.6% | 85.2% | 92% | – | 93% |
| C=C1CCC2C3(C)COC(c4cccc(F)c4)OC3CCC2(C)C1CC(O)C1=CCOC1=O (stereo unspecified) | 8.31% (active) | 34.7% | 74.2% | 95.4% | 70.2% | 45.1% | 60.1% | 64.6% | – | 64.1% |
| Cc1ccc(C(=O)Nc2ccc(-n3c(C)nc4c(cnn4-c4ccccc4)c3=O)cc2)cc1 | 75.3% | 71.2% | 82.8% | 82.1% | 90% | 71.6% | 7.05% (active) | 60.8% | – | 80.7% |
